Assay outcomes: PubChem BioAssay, National Center for Advancing Translational Sciences (NCATS)
Lassa entry inh: qHTS for Inhibitors of binding or entry into cells for Lassa Virus. 300,000 compounds, 1.2% hits. AID 540256, 2011. Potency, µM (highest dose often 37.9 µM), usual class: inhibitors. Lassa virus pseudotype entry inhibition, cell reporter; calls by dose curve; tested in HEK293 cells; also: nearly all actives have a fitted effect of over 50% in size
Vaccinia mCherry: qHTS for Stage-Specific Inhibitors of Vaccinia Orthopoxvirus: mCherry Reporter Primary qHTS | Vaccinia virus mCherry reporter infection, fluorescence | Potency, µM (highest dose often 36.5 µM), actives largely listed as inhibitors | 310,000 compounds, 0.63% hits; calls by dose curve; tested in A549 cells; also: nearly all actives have a fitted effect of over 35% in size
MARV entry inh: qHTS for inhibitors of binding or entry into cells for Marburg Virus; Marburg virus pseudotyped entry inhibition, cell reporter; 300,000 compounds, 1.8% hits; Potency, µM (titrated, usually from 37.8 µM), hits mostly inhibitors; calls by dose curve; tested in HEK293 cells
HCV inh: qHTS Assay for Inhibitors of Hepatitis C Virus (HCV) | AID 651820, 2012 | Potency, µM (top dose mostly 41.8 µM), most hits filed as inhibitors | 340,000 compounds, 3.4% hits | Huh7.5.1 HCVcc-Cre infection, luciferase reporter, 44 h; active = well fitted inhibition curve with a large enough effect; inconclusive = small, poorly fitted or top-dose-only effect, or another doubt; inactive = no such curve, though single readings can be large or run the other way
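Compounds are dispensed onto cells plated 4 h earlier at 1,000 per well, with HCVcc-Cre virus (about 0.5 moi) added next. Following 44 h of culture, luminescent signal is measured for 15 sec after 15 min with substrate at room temperature.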
Vaccinia Venus: qHTS for Stage-Specific Inhibitors of Vaccinia Orthopoxvirus: Venus Reporter Primary qHTS. Vaccinia virus Venus reporter expression, fluorescence. Potency, µM (titrated, usually from 36.5 µM), hits mostly inhibitors. 330,000 compounds, 0.46% hits. AID 720580, 2013; calls by dose curve; tested in A549 cells; also: nearly all actives have a fitted effect of over 30% in size
Of the large screens only hits and unclear results are named; the others gave an inactive call; ! = not active in a repeat. Rows were chosen to be rich in hits. Some 4.6% of all compounds tested hit in one or more screens of this group.

CCn1c(=O)c2sccc2n2c(CCCC(=O)N3CCN(c4ccc(F)cc4)CC3)nnc12	none (no result: MARV entry inh, HCV inh)
O=[N+]([O-])c1ccc(Nc2nc(N3CCOCC3)nc(N3CCOCC3)n2)cc1	MARV entry inh inconclusive, HCV inh inconclusive
COc1cc(/C=N/NC(=O)c2nnn(-c3nonc3N)c2C(C)C)ccc1OCc1ccccc1	HCV inh 14µM (no result: Lassa entry inh, Vaccinia mCherry, MARV entry inh, Vaccinia Venus)
CCOC(=O)c1c(C)[nH]c(C(=O)OCC(=O)N2c3ccccc3CC2C)c1C (stereo unspecified)	Lassa entry inh inconclusive, Vaccinia mCherry inconclusive, MARV entry inh inconclusive, HCV inh 10µM
CCCNC(=O)c1sc2c(c1C(=O)Nc1ccccn1)CCCC2	MARV entry inh inconclusive, HCV inh 10µM
CCc1nc(SCC(=O)c2ccccc2)c2ccccc2n1	HCV inh inconclusive
CCCn1c2ccccc2c2nnc(SC(CC)C(=O)Nc3cc(C)on3)nc21 (stereo unspecified)	Lassa entry inh inconclusive, MARV entry inh 13µM, HCV inh inconclusive, Vaccinia Venus inconclusive (no result: Vaccinia mCherry)
CCOC(=O)c1csc(NC(=O)c2ccc(OCC)cc2)n1	Lassa entry inh inconclusive, Vaccinia mCherry inconclusive, MARV entry inh inconclusive, HCV inh 2.5µM
C=C1C(C)C2C(Cc3ccccc3)NC(=O)C23C(OC(C)=O)C=CC(C)(O)CC(C)CC=CC3C1O (stereo unspecified)	Lassa entry inh 2.24µM, Vaccinia mCherry inconclusive, MARV entry inh 3.98µM, Vaccinia Venus inconclusive
CNS(=O)(=O)c1ccc(N2CCCC2)c([N+](=O)[O-])c1	none (no result: Lassa entry inh, Vaccinia mCherry, MARV entry inh, Vaccinia Venus)
CCCn1c2ccccc2c2nnc(SC(CC)C(=O)Nc3sc4c(c3C#N)CCCC4)nc21 (stereo unspecified)	MARV entry inh inconclusive (no result: Vaccinia mCherry, Vaccinia Venus)
COc1ccc(S(=O)(=O)Nc2ccc(Cc3ccncc3)cc2)cc1OC	Lassa entry inh inconclusive, Vaccinia mCherry inconclusive, MARV entry inh 1.4µM, HCV inh inconclusive
CCn1nc(C)c(NC(=O)c2cnn3c(C(F)F)cc(-c4ccccc4)nc23)c1C	Lassa entry inh inconclusive, MARV entry inh inconclusive, HCV inh 14µM
COc1cc(=O)n2c(c1C(=O)NCc1ccco1)CCN(Cc1cccc(C(F)(F)F)c1)CC2	none (no result: Lassa entry inh, MARV entry inh, HCV inh)
CCN(CC)S(=O)(=O)c1cc(NC(=O)CCNC(=O)c2ccco2)ccc1C	none
COc1cc2c(cc1NC(=O)/C=C/c1ccccc1)oc1ccccc12	Lassa entry inh inconclusive, MARV entry inh inconclusive, HCV inh 7.1µM
CCN1/C(=C/C=C/c2sc3ccccc3[n+]2CC)Sc2ccccc21	HCV inh 1.58µM (no result: Lassa entry inh, MARV entry inh)
COc1cccc(CNC(=O)c2c(OC)cc(=O)n3c2CCN(C(=O)c2ccc(C)cc2C)CC3)c1	none (no result: Lassa entry inh, MARV entry inh, HCV inh)
Cc1ccccc1NC(=O)c1nnn(-c2ccc3c(c2)OCCO3)c1N	Lassa entry inh inconclusive, MARV entry inh inconclusive, HCV inh 10µM
CCOc1ccc(/C=N/n2c(SC)nnc(C(C)(C)C)c2=O)cc1	Lassa entry inh 10µM (no result: Vaccinia mCherry)
O=C(Cc1ccsc1)Nc1ccc(S(=O)(=O)C(F)F)cc1	Lassa entry inh inconclusive, Vaccinia mCherry 10µM, Vaccinia Venus inconclusive
Cc1ccc(Nc2nc(N)nc(CN3CCN(Cc4ccc5c(c4)OCO5)CC3)n2)cc1Cl	MARV entry inh inconclusive, HCV inh 32µM (no result: Vaccinia mCherry, Vaccinia Venus)
Cc1ccc(C)c(Cn2c(=O)n(Cc3ccco3)c(=O)c3oc4ccccc4c32)c1	none (no result: MARV entry inh, HCV inh)
Cc1cccn2c(=O)c3cc(C(=O)NCCN4CCOCC4)c(=N)n(CCc4ccccc4)c3nc12	MARV entry inh inconclusive, HCV inh inconclusive
CSc1cccc(NC(=S)N2CCCN(Cc3cccc(Cl)c3)C2)c1	Lassa entry inh inconclusive, MARV entry inh 4.47µM, HCV inh inconclusive
Cc1ccc2nc(NC(=O)C3CCN(S(=O)(=O)c4cccs4)CC3)sc2c1	Lassa entry inh 10µM, MARV entry inh inconclusive, HCV inh 13µM (no result: Vaccinia mCherry, Vaccinia Venus)
COc1ccccc1OC(C)C(=O)N1CCN(CCc2ccccn2)CC1 (stereo unspecified)	none (no result: HCV inh)
Cc1ccc2nc(-c3ccccc3)nn2c1	Lassa entry inh 1.12µM, MARV entry inh 8.91µM
Cc1nc2ccc([N+](=O)[O-])cc2s1	none
S=C(Nc1cccc(Cl)c1)N(CCCN1CCCC1)Cc1cccn1Cc1ccc(Cl)cc1	Lassa entry inh inconclusive, Vaccinia mCherry inconclusive, MARV entry inh inconclusive, Vaccinia Venus inconclusive
O=C(NCC1CCCCC1)C1(CC2CC(c3cccc(Br)c3)=NO2)CCNCC1 (stereo unspecified)	Vaccinia mCherry 11.2µM, HCV inh inconclusive, Vaccinia Venus 10µM (no result: Lassa entry inh, MARV entry inh)
COc1ccc(-n2nnnc2/C=C\Nc2ccccc2C(=O)c2ccccc2)cc1	Lassa entry inh inconclusive, HCV inh 7.9µM (no result: Vaccinia mCherry, Vaccinia Venus)
Cc1ccc(NC(=O)N(Cc2ccc3c(c2)OCO3)C2CCN(Cc3ccccc3)CC2)cc1Cl	Lassa entry inh 11µM, Vaccinia mCherry inconclusive, Vaccinia Venus inconclusive (no result: MARV entry inh, HCV inh)
COc1ccc(-c2nc(SCC(=O)NCCc3ccc(OC)c(OC)c3)n[nH]2)cc1	none (no result: MARV entry inh, HCV inh)
COc1ccccc1N1CCN(C(=O)CSc2nc3ccccc3o2)CC1	MARV entry inh inconclusive (no result: Vaccinia mCherry, Vaccinia Venus)
Cc1ccc(S(=O)(=O)N2CCC(=O)N(C(COCc3cccc(C(F)(F)F)c3)C(C)C)CC2)cc1 (stereo unspecified)	Lassa entry inh inconclusive, Vaccinia mCherry inconclusive, MARV entry inh 13µM, Vaccinia Venus inconclusive
CC(C)CC(C(=O)NCC1CCN(Cc2ccc(F)cc2)CC1)N1Cc2ccccc2C1=O (stereo unspecified)	Lassa entry inh inconclusive (no result: MARV entry inh, HCV inh)
CCN1/C(=C/c2ccc3cc(C)ccc3[n+]2CC)Sc2cc(C)c(C)cc21	Lassa entry inh 2µM, Vaccinia mCherry inconclusive, MARV entry inh inconclusive, HCV inh 1.1µM
CCCCCN=C(N)N/N=C/c1c[nH]c2ccc(OC)cc12	Vaccinia mCherry inconclusive, HCV inh inconclusive, Vaccinia Venus 11µM! (no result: Lassa entry inh, MARV entry inh)
Cc1c(N)cc[n+](CC(=O)c2ccccc2)c1C	HCV inh 8.9µM
CCOC(=O)c1c(CN2CCNCC2)nc2ccc(Cl)cc2c1-c1ccccc1	Vaccinia mCherry 10µM, MARV entry inh inconclusive, HCV inh inconclusive, Vaccinia Venus inconclusive
CCN(CC)C(=O)c1sc2c(c1C)c(=O)n(CCc1ccccc1)c(=O)n2Cc1cccc(Cl)c1	Lassa entry inh 6.31µM (no result: MARV entry inh, HCV inh)
c1csc(CCNc2ncnc3sc4c(c23)CCC4)c1	HCV inh 7.94µM, Vaccinia Venus inconclusive (no result: Lassa entry inh, MARV entry inh)
COc1cc(=O)n2c(c1C(=O)N(C)Cc1cscn1)CCN(C(=O)c1cccc(C)c1C)CC2	none (no result: Lassa entry inh, MARV entry inh, HCV inh)
Cc1cccc(OCCC(=O)Nc2ccc(C)c(S(=O)(=O)N3CCCCC3)c2)c1	Lassa entry inh inconclusive, Vaccinia mCherry inconclusive, MARV entry inh inconclusive, HCV inh 3.16µM, Vaccinia Venus inconclusive
Cc1ccc(NC(=O)CSc2ccc(Br)cc2)cc1S(=O)(=O)N1CCOCC1	Lassa entry inh inconclusive, Vaccinia mCherry inconclusive, MARV entry inh inconclusive, HCV inh 31.6µM
CCOC(=O)CNC(=O)N1[C@H](c2cccs2)[C@@H](C)C(=O)[C@@H](C)[C@@H]1c1cccs1	none (no result: HCV inh)
